# Measured values published in the supplement of paper PMC12350171.
# Where a name gives a salt, the structure may show the parent alone. Values without a mark were called inactive.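 The calls were made as follows: active = AUC significantly below DMSO controls by Student t-fit with adjusted P under 0.01; inactive = not significantly reduced.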
# Test system: Haemophilus parainfluenzae
# Assay: growth AUC normalised to DMSO control (fraction of control); higher = less growth inhibition, active = hit call of the paper
# Conditions: 20 µM
# How it was run: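 Hemin and NAD were added to the medium for Haemophilus parainfluenzae. All pathogens, after two anaerobic passages, were inoculated at a starting OD578 of 0.01 into pre-reduced mGAM plates with 20 μM compound and 1% DMSO under breathable seals, and OD578 was read hourly for 24 h in three biological replicates. AUC of each growth curve was obtained with the trapezoidal rule up to the exponential-to-stationary transition and normalised to DMSO controls from the same plate.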
row,Compound,growth AUC normalised to DMSO control
1,CN(C)[C@@H]1C(=O)C(C(N)=O)=C(O)[C@@]2(O)C(=O)C3=C(O)c4c(O)ccc(Cl)c4[C@@H](O)[C@H]3C[C@@H]12 [Demeclocycline hydrochloride],0.0384 (active)
2,CCOC(=O)[C@H](CCc1ccccc1)N[C@@H](C)C(=O)N1[C@H](C(=O)O)C[C@@H]2CCC[C@@H]21 [Ramipril],1.02
3,CC(Oc1ccccc1)C(=O)N[C@@H]1C(=O)N2[C@@H]1SC(C)(C)[C@@H]2C(=O)O (stereo not given in full) [Phenethicillin potassium salt],0.59 (active)
4,CC(C)N1CCN(c2ccc(OCC3COC(Cn4cncn4)(c4ccc(Cl)cc4Cl)O3)cc2)CC1 (stereo not given) [Terconazole],1.03
5,CCN[C@H]1CN(CCCOC)S(=O)(=O)c2sc(S(N)(=O)=O)cc21 [Brinzolamide],0.946
